Results taken from the supplement of paper PMC6555819.

These sequences were tested on VDR:RXRa (NR concentration 270 nM, RXRa partner concentration 90 nM) (assay: PBM binding z-score (relative to random genomic background probes); higher = stronger binding; sequences stand for … in GC…GCGATTGACAGCGTAGAATGAAGG).
Method: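 Protein-binding microarray (Agilent 4x180K custom design, double-stranded 60-nt probes: 5' GC cap, 34-nt variable region, 24-nt constant primer region; full probe sequence given). Purified or IVT nuclear receptor:RXRα heterodimers (3:1 NR:RXRα, mostly 270:90 nM) or homodimers were incubated for 1 h in PBS with 2% milk and no ligand, then detected with Alexa488 antibodies. Fluorescence from o1-orientation probes (~5 replicates averaged) was converted to z-scores against 500 random hg19 background probes. Variable regions are seed direct-repeat (DR0–DR5) sites, all their single-nucleotide variants and half-site ablations.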

Sequence	PBM binding z-score
CGAACTAGGTCAAAGGACAGTGAAAGGCGACGTA	1.32
CTATGTAGGTAAAGGGGGTCATTCAGTTTGAAAG	6.95
AGTCAAAGTTCACTAGGCAACGTAAGATTCAGCT	3.13
ATATGTAGGTTAGGGTGATTCAGAAAGTAGGGAA	1.09
ATCGAAAGGTCGCAGGTGAGTATACCCACCCGAA	3.2
GATACAGGGTCAATGCCAGAGTACGCGTATTGAT	3.93
CGTCCAAGGTCACCAGGTCAGTGAAAGCGACGTG	5.3
CGAACTAGGTCAAAGCACAGTGAAAGGCGACGTA	1.2
TCGAGTAGGTTACGGGCGCATTCAGGGATGAAGA	-0.354
ACTAGGTGGTCAGCTGAGGTCACACACAATTCGG	4.54
CTATGTAAGTTAAGGGGGTCATTCAGTTTGAAAG	6.67
AGTCCAAGTTCACTAGGTAACGTAAGATTCAGCT	3.46
CGAACTAGGTCATAGGACAGTGAAAGGCGACGTA	1.47
CCGAGTAGGTTACGAAGGGGCATTCAGTGCGAAT	3.08
CGCACTAGGTCAAAGGACAGTGAAAGGCGACGTA	1.35
TCGAGTAGGCTACGGGGGCATTCAGGGATGAAGA	2.2
CGAACTAGGTCAAAGGACCGTGAAAGGCGACGTA	1.03
CCTTACGGGTCGCTGACAGGTTATAGCATTTGGA	0.961
CCTACTGGGCCAAGGTCTTTGATCAGTCAAAGCA	-0.509
TTACGAAGGTGAAAGGTCGTTGATGCACGCCTTG	3.25

Sequence	PBM binding z-score
CCTGCTAGGTCATGGTCAGGTAATCTACAGTATG	1.76
CGAACTAGGTCAACGGACAGTGAAAGGCGACGTA	1.12
CCTACTGGGCCACGAAAGGTCCTTGATTCAGTGA	-0.615
CAAACCAGGTCACGAAAGGTCAAAGTCGAATGAC	7.16
CCTTACGGGTCAAGGTTATACCACGGGTGGTACG	3.65
CCTACTGGGGCAAAGGTCATTGATTCCAATGCTC	4.96
ATATGTAGGTTATCGGGTCATTCATTTTGCGCAT	3.52
TCGAGTAGGTTACGGAGGCATTCAGGGATGAAGA	0.176
ATATGTAGGTTAGGGTTATTCAGAAAGTAGGGAA	1.94
ACTAATTGGTCAGCTGAGGTCACACACAATTCGG	4.77
CAAACTAGGTCACAGAGGACAAAGTCCGTGCGTA	6.52
CAAACTAGGTCAAGAGGTCAAAGGCCGCTTCCCG	5.83
TCGAGTAGGTTACGGGAGCATTCAGGGATGAAGA	0.0873
ACTAGTTGTTCAGCTGAGGTCACACACAATTCGG	4.06
TCTGCTTGGTCAACGATGGTCAGCTAATCTGCTA	-0.63
TCGAGTAGGTTACGAGGGCATTCAGGGATGAAGA	2.32
CCGAGTAGGTTACGAGGGGGCATACAGTGCGAAT	4.67
TAGCCTAGGTCACGGGCCAGTATACCACGCGAAC	2.94
CCGACTGGGGCAACGGTTACCATACTCAGTACGA	-0.409
GATAAAGGGTCAGCTAGAGGCCAGAGTATGGAAA	3.73
